Reference: PubChem BioAssay (NCI)
Compounds without any hit were thinned out: in the full panel of roughly 83,000, 20% have a hit.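 The endpoint reported here, percent growth, reads 100 for growth as untreated, 0 for no net growth and -100 for all cells dead.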 Activity calls are given as the source filed them. The calls were made as follows: active = growth percent below 10; inactive = the rest.

Experiments:
Assay in all cases: NCI-60 one-dose screen, 48 h (100 = growth as untreated, 0 = no growth, -100 = all killed)
Details in all cases: 10 µM unless noted
[1] = system: HCT-15 colon
[2] = system: HT29 colon
[3] = system: SNB-75 CNS
[4] = system: SNB-19 CNS
[5] = system: U251 CNS
[6] = system: PC-3 prostate
[7] = system: SK-MEL-5 melanoma
[8] = system: UACC-62 melanoma
[9] = system: LOX IMVI melanoma
[10] = system: SK-MEL-28 melanoma
[11] = system: SK-MEL-2 melanoma
[12] = system: EKVX NSCLC
[13] = system: SN12C renal
[14] = system: UO-31 renal
[15] = system: TK-10 renal
[16] = system: ACHN renal
[17] = system: CAKI-1 renal
[18] = system: A498 renal
[19] = system: CCRF-CEM leukemia
[20] = system: MOLT-4 leukemia

Measured: growth

CS(=O)(=O)c1ccc(-c2[nH]c3ccc(F)cc3c2/C=N/O)cc1
inactive: [1] 98.4% | [2] 93.7% | [3] 69.2% | [4] 103% | [5] 91.2% | [6] 79.4% | [7] 103% | [8] 91.2% | [9] 95.3% | [10] 108% | [11] 94.9% | [12] 98.4% | [13] 99.1% | [14] 82.5% | [15] 99.4% | [16] 97% | [17] 81.4% | [18] 99.2% | [19] 92.9% | [20] 92.9%

CCOc1cc(N)ccc1C(=O)NCCCN(CC)CC
inactive: [1] 106% | [2] 102% | [3] 85% | [4] 102% | [5] 104% | [6] 101% | [7] 100% | [8] 95.5% | [9] 100% | [10] 97.5% | [11] 102% | [12] 106% | [13] 98.5% | [14] 75.8% | [15] 108% | [16] 94.6% | [17] 95.2% | [18] 66.5% | [20] 26.3%
active: [19] -13.6%

Nc1c(-c2nc3ccc(Br)cc3c(=O)[nH]2)nnn1-c1ccccc1
inactive: [1] 79% | [2] 58.8% | [3] 79.5% | [4] 70.6% | [5] 38.6% | [6] 73.4% | [7] 102% | [8] 93.9% | [9] 80.4% | [10] 96.2% | [11] 94.6% | [12] 101% | [13] 95.5% | [14] 106% | [15] 84.3% | [16] 71.6% | [17] 103% | [18] 87.4% | [19] 93.3% | [20] 85.1%

CC[C@@H](C[C@H](CCO)c1ccccc1)c1cc2ccccc2o1
inactive: [1] 95.3% | [2] 82.7% | [3] 79.9% | [4] 97.4% | [5] 90.9% | [6] 78.8% | [7] 106% | [8] 88.4% | [9] 101% | [10] 102% | [11] 81.3% | [12] 103% | [13] 95.8% | [14] 88.8% | [15] 98.8% | [16] 99.1% | [17] 77.4% | [18] 104% | [19] 90.7% | [20] 79.9%

c1ccc(-c2oc3ccccc3c2-c2ccccc2)cc1
inactive: [1] 93.6% | [2] 99% | [3] 72.5% | [4] 99.3% | [5] 95.9% | [6] 90% | [7] 84.3% | [8] 80% | [9] 95.8% | [10] 113% | [11] 92.9% | [12] 96.6% | [13] 92.2% | [14] 86.4% | [15] 110% | [16] 97.3% | [17] 69.4% | [18] 89.9% | [19] 86.1% | [20] 54.9%

CC(=O)c1sc(-c2ccccc2)cc1N
inactive: [1] 95.2% | [2] 88.7% | [3] 99.5% | [4] 94.5% | [5] 82.7% | [6] 90.8% | [7] 95.7% | [8] 91% | [9] 104% | [10] 108% | [11] 109% | [12] 44.4% | [13] 96.1% | [14] 88.6% | [15] 101% | [16] 104% | [17] 92.9% | [18] 84.4% | [19] 96.6% | [20] 91.7%

COc1cc(C2C=C(c3cccc(NC(C)=O)c3)Nc3ncnn32)cc(OC)c1OC (stereo not given)
active: [15] 4.84% | [17] -10.6% | [18] 1.13% | [20] 9.75%
inactive: [1] 41.4% | [2] 10.9% | [3] 21.9% | [4] 52% | [5] 25.4% | [6] 33.3% | [7] 21.6% | [8] 22.9% | [9] 42.1% | [10] 51.5% | [11] 64.9% | [12] 37.2% | [13] 32.9% | [14] 59.6% | [16] 52.8% | [19] 11.5%

Cc1cc(Cc2cc(C)cc(C(C)(C)C)c2O)c(O)c(C(C)(C)C)c1
inactive: [1] 21.4% | [2] 25% | [3] 69.3% | [4] 48% | [5] 32.5% | [6] 33.9% | [7] 48.3% | [8] 47% | [9] 47.5% | [10] 80.3% | [11] 68.8% | [12] 26.5% | [13] 28.1% | [14] 43% | [15] 52.8% | [16] 34.3% | [17] 31% | [18] 90.2% | [19] 28.5% | [20] 29.1%
